# Experimental data published in PubChem BioAssay (NCATS).
# Records with an inconclusive call do not appear. Activity calls are given as the source filed them. Calls come from the whole dose curve; as a rule, active = well fitted curve in the direction sought with a large enough effect; inconclusive = small, poorly fitted or top-dose-only effect, or another doubt; inactive = no such curve, though single readings can be large; an effect the other way counts as inactive or inconclusive.
# Experiment: Quantitative High-Throughput drug screen in 47 multiple myeloma cell lines against the NCATS MIPE library collection: MOLP8_DSMZ cell viability assay (AID 1918977); note: nearly all actives have a fitted effect of over 45% in size;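 for viability (% of control): 100% = DMSO-only wells and 0% = media-only wells without cells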
# Settings: MOLP8 myeloma viability, CellTiter-Glo ATP luminescence, 48 h; series mostly up to 45.8 µM; viability (% of control): at the top concentration
# Summary of the method: (§1)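 Plated at 500 cells per well, myeloma lines received MIPE 4.0 compounds by pin tool. Following 48 h culture at 37 °C, CellTiter-Glo luminescence gave viability relative to DMSO and media-only controls.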
# Potency is the fitted concentration of half-maximal effect.
SMILES,viability (% of control),Potency
COc1ccccc1N1CCN(CC(O)COc2cccc3ccccc23)CC1 (centres undefined),111% (inactive),
Clc1ccc(C(c2ccccc2Cl)C(Cl)Cl)cc1 (centres undefined),,26.4 µM (active)
CC(C(=O)O)c1cccc(C(=O)c2ccccc2)c1 (centres undefined),68.3% (inactive),
O=C(C1CCCCC1)N1CC(=O)N2CCc3ccccc3C2C1 (centres undefined),141% (inactive),
CCCNCC(O)COc1ccccc1C(=O)CCc1ccccc1 (centres undefined),78.2% (inactive),
CN1CCN(C2=Nc3cc(Cl)ccc3Nc3ccccc32)CC1,114% (inactive),
C[C@](N)(Cc1ccc(O)c(O)c1)C(=O)O,,13.2 µM (active)
O=C(CCCN1CCC(O)(c2ccc(Cl)cc2)CC1)c1ccc(F)cc1,88.3% (inactive),
OCCN(CCO)c1nc(N2CCCCC2)c2nc(N(CCO)CCO)nc(N3CCCCC3)c2n1,,16.6 µM (active)
COc1ccc2c(c1)c(CC(=O)O)c(C)n2C(=O)c1ccc(Cl)cc1,101% (inactive),
COc1cc2nc(N3CCN(C(=O)C4COc5ccccc5O4)CC3)nc(N)c2cc1OC (centres undefined),100% (inactive),
CN(Cc1cnc2nc(N)nc(N)c2n1)c1ccc(C(=O)N[C@@H](CCC(=O)O)C(=O)O)cc1,,6.62 µM (active)
Cc1cc(C(C)(C)C)cc(C)c1CC1=NCCN1,102% (inactive),
Cc1cc(C(C)(C)C)c(O)c(C)c1CC1=NCCN1,136% (inactive),

# Experiment: Quantitative High-Throughput drug screen in 47 multiple myeloma cell lines against the NCATS MIPE library collection: NCIH929_DSMZ cell viability assay (AID 1918978); note: nearly all actives have a fitted effect of over 35% in size
# Settings: NCI-H929 myeloma viability, CellTiter-Glo ATP, 48 h; series mostly up to 45.8 µM; viability, % of control: at the top concentration
# Summary of the method: as §1
SMILES,"viability, % of control",Potency
COc1ccccc1N1CCN(CC(O)COc2cccc3ccccc23)CC1 (centres undefined),105% (inactive),
NCCc1cnc[nH]1,134% (inactive),
CN(C)CCC=C1c2ccccc2C=Cc2ccccc21,108% (inactive),
COc1cc2nc(N(C)CCCNC(=O)C3CCCO3)nc(N)c2cc1OC (centres undefined),99.3% (inactive),
CC(C)(Oc1ccc(C2CC2(Cl)Cl)cc1)C(=O)O (centres undefined),105% [at 92.2 µM] (inactive),
NCCS(=O)(=O)O,117% (inactive),
CC(C(=O)O)c1cccc(C(=O)c2ccccc2)c1 (centres undefined),,13.2 µM (active)
CCCNCC(O)COc1ccccc1C(=O)CCc1ccccc1 (centres undefined),91% (inactive),
N[C@@H](Cc1c[nH]c2ccc(O)cc12)C(=O)O,96.7% (inactive),
CS(=O)(=O)Nc1ccc([N+](=O)[O-])cc1Oc1ccccc1,101% (inactive),
C[C@H]1c2cccc(O)c2C(O)=C2C(=O)[C@]3(O)C(O)=C(C(N)=O)C(=O)[C@@H](N(C)C)[C@@H]3[C@@H](O)[C@@H]21,,18.7 µM (active)
CN(C)C(=N)N=C(N)N,117% (inactive),
Nc1nnc(-c2cccc(Cl)c2Cl)c(N)n1,,23.5 µM (active)
Cc1ccccc1N1C(=O)c2cc(S(N)(=O)=O)c(Cl)cc2NC1C (centres undefined),97.7% (inactive),
COc1ccc2c(c1)c(CC(=O)O)c(C)n2C(=O)c1ccc(Cl)cc1,,18.7 µM (active)
COc1cc2nc(N3CCN(C(=O)C4COc5ccccc5O4)CC3)nc(N)c2cc1OC (centres undefined),,23.5 µM (active)
CN(Cc1cnc2nc(N)nc(N)c2n1)c1ccc(C(=O)N[C@@H](CCC(=O)O)C(=O)O)cc1,,2.35 µM (active)
Cc1cc(C(C)(C)C)cc(C)c1CC1=NCCN1,93.4% (inactive),
O=C1N(c2ccccc2)c2ccccc2C1(Cc1ccncc1)Cc1ccncc1,127% (inactive),
Cc1cc(C(C)(C)C)c(O)c(C)c1CC1=NCCN1,119% (inactive),
